# Measurements taken from PubChem BioAssay AID1745848 (National Center for Advancing Translational Sciences (NCATS), 2022).
# The whole screen tested about 2,100 compounds, of which about 940 (45%) were called active. Not shown: some 48% with an inconclusive outcome. The set was probably picked from earlier hits. The list shows a part of the results. Unmarked numbers belong to inactive results. The call rests on the fitted dose curve; in most records, active means well fitted inhibition curve with a large enough effect; inconclusive means small, poorly fitted or top-dose-only effect; inactive means no such curve, though single readings can be large or run the other way.
# Test: Confirmatory qHTS for Inhibitors of ATXN expression; further: nearly all actives have a fitted effect of over 65% in size;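 on activity change, negative = inhibition: 0% = DMSO vehicle wells and -100% = medium-only wells without cells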
# Settings: ATXN2-luciferase reporter cells, luminescence, 24 h; series mostly up to 11.5 µM; activity change, negative = inhibition: at the top concentration
# Excerpt: PI: Daniel Scoles Ph.D. University of Utah School of Medicine, Salt Lake City, Utah MLPCN Grant: NS073009 Spinocerebellar ataxia type 2 (SCA2) is a multisystem neurodegenerative disease caused by a dominantly acting mutation leading to expansion of a polyQ domain in the ataxin-2 protein (ATXN2). SCA2 patients develop progressive ataxia and later lose function in other neuronal systems. Prominent parkinsonian signs develop in some patients. Like many neurodegenerative disorders, no symptomatic or disease-modifying treatments are known. The primary objective of the proposed research is to identify compounds inhibiting ATXN2 expression and to test them for efficacy in SCA2 mouse models. We have developed a cell-based assay paired with an in vivo mouse model using identical luciferase expression constructs. This approach takes advantage of an ATXN2-luciferase transgene, with the luciferase gene flanked by the upstream and downstream portions of the ATXN2 gene. Here we describe a 5-7 dose quantitative high thoroughput screen (qHTS) for compounds lowering ATXN2 expression. We screened the NIH Molecular Libraries Small Molecule Repository (MLSMR) and NCGC's mechanistically annotated (MIPE) and drug repurposing (NPC) collections of compounds for lowering expression of an ATXN2-luciferase reporter in HEK-293 cells. The assay is a multiplexed cell viability assay to ensure target reduction in the absence of cytotoxicity. Secondary qHTS assays included a CMV-luciferase reporter expressed in HEK-293 cells as well as a biochemical assay using recombinant luciferase to detect inhibitors of the reporter enzyme. Compounds that inhibit ATXN2 expression but is not cytotoxic were selected for confirmatory and secondary screens.
# PROTOCOL TABLE (as described by Inglese J, Shamu CE and Guy RK. 2007) SEQUENCE No. (e.g., 1, 2, 3, etc.); PARAMETER (e.g., Cells, Incubation, Reagent, etc.); VALUE; DESCRIPTION. 1; Cells; 4 uL; white, solid bottom, 1536-well Greiner assay plate. 2; Incubation; 2 hr; 37 degree C in 5% humidified CO2. 3; Compounds; 23 nL; Kalypsis pintool (Wako USA) equipped with a 1536-well pin head. 4; Incubation; 24 hr; 37 degree C in 5% humidified CO2. 5; Reagent; 1 uL; Gly-Phe-7-Amino-4-trifluoromethylcoumarin. 6; Incubation; 30 min; 37 degree C in 5% humidified CO2. 7; Detection; Fluorescence; ViewLux plate reader (PerkinElmer). 8; Reagent; 3 uL; SteadyGlo luciferase solution (Promega). 9; Incubation; 5 min; room temperature. 10; Detection; Luminescence; ViewLux plate reader (PerkinElmer). NOTES (numbers refer to Sequence numbers above) 1. […] expressing ATXN2-luciferase reporter were suspended in phenol-red free DMEM and dispensed in assay plates using a Multidrop Combi dispenser (Thermo Fisher Scientific). Wells containing medium only were plated on each plate, and values were used to normalize (100% inhibition) in the luciferase and CellTiter-Fluor assays. 2. Assay plates were incubated. Evaporation was prevented by covering assay plates with metal lids containing holes to allow gas diffusion. 3. Compounds were added in a dose response manner with the final concentrations of 57, 11.4, 2.28, 0.46, 0.091, 0.018, 0.0037 uM. Vehicle-only plates, with DMSO being pin-transferred to columns 5-48, were inserted uniformly at the beginning and the end of each library to monitor and record any shifts in assay performance. 5. 125 uM Gly-Phe-7-Amino-4-trifluoromethylcoumarin (MP Biomedicals) working concentration was used at a final concentration of 25 uM. 7. To assess cell viability; the assay plates were read using the ViewLux high-throughput CCD imager (PerkinElmer), wherein single end-point fluorescence measurement was acquired (excitation 405/10; emission 540/25 nm). 8. Detection reagent SteadyGlo Luciferase (Promega) was added to the assay plate. 10. Luminescence is then measured on the ViewLux imager equipped with a clear emission filter using a 2 sec exposure. […]
# Potency means the concentration at half of the fitted maximal effect.
SMILES,Potency,"activity change, negative = inhibition"
CC(C)CC(=O)NC(c1cccs1)c1ccc2cccnc2c1O (stereo unspecified),0.398 µM (active),–
COc1cc2c3nnc(-c4ccc(F)cc4)c-3cn(Cc3ccccc3F)c2cc1OC,2 µM (active),–
Cn1ncc2c(N3CCN(c4ccc(Cl)c(Cl)c4)CC3)ncnc21,1.58 µM (active),–
O=C(Nc1cccc2c1CCCC2)c1cc([N+](=O)[O-])ccc1Cl,15.8 µM (active),–
c1ccc2c(c1)c1c(c3ccccc32)CN2CCCC2C1 (stereo unspecified),–,-29.2% [at 57.5 µM]
Cc1onc(-c2ccccc2)c1C(=O)Nc1ccc(S(=O)(=O)NC(C)(C)C)cc1,–,-20.4% [at 57.5 µM]
C(=N\Nc1ccc2nncn2n1)/c1ccccn1,17.8 µM (active),–
COc1ccc(/C=N/NC(=O)c2cccc([N+](=O)[O-])c2)c2ccccc12,3.16 µM (active),–
CCC(=O)NC(c1cc(Cl)c2cccnc2c1O)C(C)C (stereo unspecified),2.82 µM (active),–
CCc1nc2ccccc2c(C(=O)OCC(=O)Nc2ccc(NC(C)=O)cc2)c1C,–,-25.1%
CN1C2CCC1/C(=C\c1ccccc1)C(=O)/C2=C\c1ccccc1,14.1 µM (active),–
COc1cccc(-c2ccc(NC(=O)C3CCCN(Cc4cnn(C(C)C)c4)C3)cc2)c1 (stereo unspecified),3.16 µM (active),–
Cc1cccc(Nc2nc(N)nc(CCl)n2)c1C,–,-14.3%
CCC(C)N1C(=O)S/C(=C/c2ccc(Sc3nc4ccccc4[nH]3)o2)C1=O (stereo unspecified),11.2 µM (active),–
N#C/C(=C\c1cccc([N+](=O)[O-])c1)C(=O)NCc1ccc(Cl)cc1,3.16 µM (active),–
COC(=O)c1ccccc1COc1cccn2c(N(C)Cc3cccs3)c(C)nc12,28.2 µM (active),–
Cc1ncc(CO)c(/C=N/Nc2ccc(C(F)(F)F)cn2)c1O,3.55 µM (active),–
CC(C)Cn1c(/C=N/Nc2nc3ccccc3[nH]2)nc2ccccc21,8.91 µM (active),–
O=C1N/C(=N/N=C/c2ccccc2O)SC1Cc1ccc(F)cc1 (stereo unspecified),15.8 µM (active),–
O=C(Nc1ccccc1Cl)N1CCCN(c2nc(-c3ccccc3)ns2)CC1,15.8 µM (active),–
CCCCn1c(/C=N/Nc2nc3ccccc3[nH]2)nc2ccccc21,–,-15.3%
CCN1CCN(C2=C(NS(=O)(=O)c3ccc(C)cc3)C(=O)c3ccccc3C2=O)CC1,3.16 µM (active),–
COc1ccc(CC(N)c2csc(NC(=O)c3ccccc3OC)n2)cc1 (stereo unspecified),–,-21.7% [at 57.5 µM]

SMILES,Potency,"activity change, negative = inhibition"
CC1CCCCC1NC(=O)/C(C#N)=C/C=C/c1ccccc1[N+](=O)[O-] (stereo unspecified),3.16 µM (active),–
CCCC(=O)NC(c1ccc(Cl)cc1)c1ccc2cccnc2c1O (stereo unspecified),1.58 µM (active),–
Cc1nc(N/N=C/c2ccc(O)cc2O)cc(N2CCOCC2)n1,11.2 µM (active),–
Cc1cc(C)c2nc(N(CCCN(C)C)C(=O)c3ccc4c(c3)OCCO4)sc2c1,28.2 µM (active),–
Cc1cnc(NC(=O)CCCc2nc3ccccc3s2)s1,1.41 µM (active),–
CCN1CCN(c2ccc(S(=O)(=O)N3CCCCC3)cc2NC(=O)c2ccc([N+](=O)[O-])s2)CC1,3.16 µM (active),–
NS(=O)(=O)c1ccc(Sc2nc3ccccc3s2)c([N+](=O)[O-])c1,2.24 µM (active),–
Cc1c(OCC(=O)NC2CC(C)(C)NC(C)(C)C2)ccc2c1oc(=O)c1ccccc12,2.82 µM (active),–
CN1C/C(=C/c2cccnc2)C(=O)/C(=C/c2cccnc2)C1,–,1.08%
O=C(/C=C/Nc1ccc(S(=O)(=O)Nc2ncccn2)cc1)c1ccc(Cl)c(Cl)c1,–,-22.7% [at 57.5 µM]
Cc1ccc(OCC(O)Cn2c(=N)n(CCN3CCCCC3)c3ccccc32)cc1 (stereo unspecified),14.1 µM (active),–
O=C(NC(=S)N1CCN(c2ccc(F)cc2)CC1)c1cccs1,–,-6.64%
Cc1ccc(-c2cc(-c3ccccc3)nc(NN)n2)cc1,35.5 µM (active),–
Brc1cnc2nc(SCc3nc4ccccc4[nH]3)[nH]c2c1,2.82 µM (active),–
Cc1ccccc1C(=O)/C(C#N)=N/Nc1c(C)n(C)n(-c2ccccc2)c1=O,3.55 µM (active),–
CCCCn1c2ccc(F)cc2c2nnc(NN)nc21,28.2 µM (active),–
Oc1c(C(Nc2cccc(C(F)(F)F)c2)c2ccncc2)ccc2cccnc12 (stereo unspecified),3.55 µM (active),–
COC(=O)C(Cc1ccc(O)cc1)NC(=O)C(C)Oc1ccccc1 (stereo unspecified),–,-11.3% [at 57.5 µM]
CCn1c(C)nc2cc(C(=O)N/N=C(\C)c3ccc(OC)cc3O)ccc21,15.8 µM (active),–
Cc1cc(C)n(CCC(=O)N/N=C/c2ccc(O)cc2O)n1,3.16 µM (active),–
O=C(Nc1nnc(-c2ccc(F)cc2)o1)c1cc(Cl)sc1Cl,15.8 µM (active),–
c1cc2c(cc1-c1cnc3n1CCC3)OCCO2,12.6 µM (active),–
O=C(CCCN1C(=O)/C(=C/c2ccccc2Cl)SC1=S)NNC(=O)c1ccc(Cl)cc1Cl,1.58 µM (active),–

SMILES,Potency,"activity change, negative = inhibition"
CC(=NNC(=O)c1ccncc1)c1ccc(O)cc1O,12.6 µM (active),–
COc1cc([N+](=O)[O-])cc(/C=N/NC(=O)c2ccc(NC(=O)c3ccc(C)cc3)cc2)c1O,1.41 µM (active),–
CCOc1ccc(NS(=O)(=O)c2ccc(C(=O)NNC(=O)c3ccccc3O)cc2)cc1,15.8 µM (active),–
CC(N)c1csc(NC(=O)c2cc(C(C)(C)C)nn2Cc2ccccc2)n1 (stereo unspecified),3.16 µM (active),–
Cc1ccc(/C=C2\SC(=S)N(CCCC(=O)Nc3ccccc3C(=O)O)C2=O)cc1,2.24 µM (active),–
O=C(NCC(=O)N1CC(O)CC1C(=O)N1CCCC1C(=O)OCc1ccccc1)OCc1ccccc1 (stereo unspecified),3.16 µM (active),–
Cc1cc(OCC(=O)NC(C)c2ccccc2)ccc1[N+](=O)[O-] (stereo unspecified),–,-13.6%
CSc1nc(-c2ccc(Cl)cc2)nc(N)c1C#N,2.82 µM (active),–
COc1cc(C(=O)NC(=S)NNC(=O)c2cnccn2)cc(OC)c1OC,12.6 µM (active),–
NC(N)=N/N=C/c1ccc2cccc(OCc3ccccc3)c2n1,10 µM (active),–
Cc1ccnc(NC(=O)C2CCN(S(=O)(=O)c3c(C)c(C)cc(C)c3C)CC2)c1,2.24 µM (active),–
C/C(=N\NC(=O)c1cc(-c2cccnc2)nc2ccccc12)c1ccc(O)cc1O,2.51 µM (active),–
CCCc1nc2c(c(=O)c3ccccc3n2C)c(=O)n1C1CCCCCC1,14.1 µM (active),–
COc1ccc(C(=O)Nc2nc(-c3ccc(S(=O)(=O)N4CCOCC4)cc3)cs2)cc1,1.78 µM (active),–
COc1cc(C=CC(=O)c2cc(OC)c(OC)c(OC)c2)cc(OC)c1OC,8.91 µM (active),–
O=C(Nc1ccc(N2CCN(C(=O)c3ccccc3)CC2)c(Cl)c1)c1ccc(Br)o1,2.51 µM (active),–
COc1cccc(/C=N/Nc2ncc(C(F)(F)F)cc2Cl)c1O,1.58 µM (active),–
Cc1nc(C(F)(F)F)c(C(=O)N/N=C(\N)c2ccccn2)s1,14.1 µM (active),–
Cc1ccc(C(C)C)c(OCc2ccc(C(=O)N/N=C/c3ccc(O)cc3O)cc2)c1,1.58 µM (active),–
COc1ccc(-c2csc(NC(=O)C3CCN(c4ncnc5sc(C)c(C)c45)CC3)n2)cc1OC,3.98 µM (active),–
CC(C)C1C(=O)N(Cc2cn(CCC3OCCO3)nn2)CCS(=O)(=O)N1Cc1ccc(-c2ccc(Cl)cc2)cc1 (stereo unspecified),31.6 µM (active),–
O=[N+]([O-])c1ccc(O)c(/C=N\N=C2c3ccccc3-c3ccccc32)c1,3.98 µM (active),–
Cc1nnc(N/N=C/c2ccccn2)[nH]c1=O,1.41 µM (active),–

SMILES,Potency,"activity change, negative = inhibition"
CCOC(=O)c1ccc(NC(=O)C2CCCN(S(=O)(=O)c3ccc(F)cc3)C2)cc1 (stereo unspecified),28.2 µM (active),–
O=C(N/N=C(\Cc1ncc[nH]1)c1ccccc1)c1ccncc1,10 µM (active),–
COc1ccccc1OCCN1CSC(=S)N(C)C1,17.8 µM (active),–
O=C(Cn1cnc([N+](=O)[O-])c1)Nc1cc(Oc2ccc(Cl)cc2Cl)cc([N+](=O)[O-])c1,2.82 µM (active),–
COc1ccc(/C(N)=N/OC(=O)N2CCOCC2)cc1,–,-30.8%
Cc1cc(C)nc(NNS(=O)(=O)c2ccc(F)c(Cl)c2)n1,–,-3.25%
CCc1cc2c(N3CCN(c4nnc(CC)s4)CC3)ncnc2s1,3.55 µM (active),–
O=C(N/N=C/c1cc(O)ccc1Br)c1cccnc1,3.16 µM (active),–
O=C(/C=C/NNC(=O)c1ccccc1)c1ccc([N+](=O)[O-])cc1,3.16 µM (active),–
COc1cc(NC(=O)c2cccc3c(-c4cccnc4)coc23)cc(OC)c1OC,3.55 µM (active),–
Cn1c(CO)cnc1S(=O)(=O)Cc1ccc([N+](=O)[O-])cc1,–,-3.34% [at 57.5 µM]
O=C(NCC1CCCO1)c1cccc(Oc2ccc([N+](=O)[O-])cc2Cl)c1 (stereo unspecified),–,-23.8%
Cc1ccc2ccc3cccnc3c2n1,4.47 µM (active),–
CC(=O)C(C(C)=O)c1c(Cl)c(O)c(O)c2c(C(=O)c3ccccc3)coc12,5.62 µM (active),–
O=C(/C=C\c1ccccc1)NCC(=O)N/N=C/c1ccc(O)cc1O,15.8 µM (active),–
Cc1ccn2c(Nc3ccccc3)c(-c3ccccn3)nc2c1,0.708 µM (active),–
O=c1oc2ccccc2c(O)c1Cc1cc(Cl)c2cccnc2c1O,15.8 µM (active),–
O=C(N/N=C/c1ccccc1O)C1CC(=O)N(c2ccc(Cl)cc2)C1 (stereo unspecified),1.41 µM (active),–
O=c1[nH]c(=O)n(C2C[C@H](O)[C@@H](CO)O2)cc1C(F)(F)F (stereo partly specified),1.26 µM (active),–
Cn1nnnc1Sc1ncnc2scc(-c3ccc[nH]3)c12,28.2 µM (active),–
COc1cccc(CNc2nc(NCc3ccccc3)nc3ccsc23)c1,15.8 µM (active),–
COc1ccc(-c2cc(C3CCN(c4ccc(C(C)=O)cc4[N+](=O)[O-])CC3)[nH]n2)cc1,15.8 µM (active),–
